DT40 TDP1 CPT: growth inhibition of DT40 Tdp1-/-;hTDP1 cells with camptothecin (screen for TDP1 inhibitors) | chicken DT40 Tdp1-/-;hTDP1 cells + 20 nM CPT, ATP luminescence, 48 h | Potency, µM (top dose mostly 46.2 µM), usual class: inhibitors | 420,000 tested, 12% active | AID 686979; also: nearly all actives have a fitted effect of over 55% in size
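Cell growth measured by CellTiter-Glo luminescence after a minimum 48 h, 37 C compound exposure with 20 nM CPT in Tdp1-knockout DT40 cells stably expressing hTDP1, seeded 400/well; qHTS titration format.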
HT1080 IDH1KD tx: kills HT-1080 cells with IDH1 knockdown. 360,000 tested, 2% active. HT-1080 IDH1 knockdown viability, ATP luminescence, 48 h. Potency, µM (titrated, usually from 46.1 µM), most hits filed as cytotoxic
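% activity derives from luminescence (CellTiter-Glo), normalised to DMSO and no-cell wells. HT-1080-IDH1KD cells, 750/well, had 48 h compound exposure at 37 °C.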
HT1080-NT tox: kills 2HG-producing HT-1080-NT fibrosarcoma cells; AID 686970; HT-1080-NT fibrosarcoma viability, CellTiter-Glo ATP luminescence, 48 h; 360,000 tested, 1.6% active; Potency, µM (top dose mostly 46.1 µM), usual class: cytotoxic;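 also: NT is the 2HG producing partner of a matched IDH1 knockdown line; nearly all actives have a fitted effect of over 55% in size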
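A 48-hour cytotoxicity screen used HT-1080-NT cells plated 2 hours before compound delivery. ATP-based CellTiter-Glo luminescence measured viability, normalized to DMSO and no-cell controls.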
TDP1 cell noCPT: qHTS for Inhibitors of human tyrosyl-DNA phosphodiesterase 1 (TDP1): qHTS in cells in absence of CPT. DT40 Tdp1-/- hTDP1 cells, no CPT, ATP luminescence, 48 h. Potency, µM (highest dose often 46.2 µM), most hits filed as inhibitors. 420,000 tested, 15% active. AID 686978, 2013; also: nearly all actives have a fitted effect of over 55% in size
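DT40 Tdp1-/-;hTDP1 cells, no CPT (DMSO vehicle only), 400 cells/well; compounds pin-transferred; ≥48 hr, 37 °C; CellTiter-Glo 30 min RT dark, luminescence read.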
IL-1B inflam inh: blocks inflammasome-driven IL-1 beta release. 360,000 tested, 4.7% active. THP-1 LPS/ATP IL-1B secretion, AlphaLISA, 16 h; stronger effect = lower value. AID 743279. activity change, % at 57.5 µM; in the data active = activity change below about -50%; inconclusive = mostly about -30% to -49%
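Secreted IL-1B measured by AlphaLISA bead assay after 16 h compound exposure of THP-1 cells; compounds (final up to 57.5 uM) added 1 h before LPS (250 ng/mL) and ATP (1.25 mM) stimulation; lower signal means less secretion.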
Each line names hits and unclear results; the compound was inactive in the other large screens. Sampled rows, rich in hits. Any-hit rate of the full collection: about 19%. Unless noted, calls follow the shape of the dose curve; as a rule, active = well fitted curve in the direction sought with a large enough effect; inconclusive = small, poorly fitted or top-dose-only effect, or another doubt; inactive = no such curve, though single readings can be large; an effect the other way counts as inactive or inconclusive.

CC(=O)N1c2ccc(S(=O)(=O)NCC3CCC(C(=O)Nc4cc(C)cc(C)c4)CC3)cc2CC1C (centres undefined)	DT40 TDP1 CPT 20.6µM, TDP1 cell noCPT 16.4µM (no result: HT1080 IDH1KD tx, HT1080-NT tox, IL-1B inflam inh)
Brc1ccccc1CNCCc1ccc2c(c1)OCO2	DT40 TDP1 CPT inconclusive, TDP1 cell noCPT inconclusive
CCOC(=O)Cc1csc(NC(=O)c2c(O)c3ccccc3n(CCC(C)C)c2=O)n1	DT40 TDP1 CPT 4.11µM, TDP1 cell noCPT 4.61µM
O=[N+]([O-])c1ccc(NCc2ccc(Cl)cc2)c2ccncc12	DT40 TDP1 CPT 23.1µM, TDP1 cell noCPT 20.6µM, IL-1B inflam inh -57.1
O=C(c1ccc2c(c1)N(Cc1ccc(F)cc1)C(=O)c1ccccc1S2)N1CCC2(CC1)OCCO2	DT40 TDP1 CPT 16.4µM, TDP1 cell noCPT 16.4µM (no result: HT1080 IDH1KD tx, HT1080-NT tox, IL-1B inflam inh)
COC(=O)C1=C(N)OC(C)=C(C(C)=O)C12C(=O)N(C)c1ccccc12 (centres undefined)	DT40 TDP1 CPT inconclusive, TDP1 cell noCPT 20.6µM
CCOP(=O)(OCC)/C(C#N)=C/c1ccc(-c2ccc(F)cc2F)o1	DT40 TDP1 CPT 14.6µM, TDP1 cell noCPT inconclusive, IL-1B inflam inh inconclusive
CC(C)OP(=O)(OC(C)C)C(Nc1ccccc1)c1ccccc1C(F)(F)F (centres undefined)	DT40 TDP1 CPT inconclusive, TDP1 cell noCPT inconclusive
Cc1ccc(CN2CCSc3ccc(C(=O)N4CCC5(CC4)OCCO5)cc32)cc1	DT40 TDP1 CPT inconclusive, TDP1 cell noCPT inconclusive, IL-1B inflam inh inconclusive
CCCCCn1c(=O)c(C(=O)NCc2ccccc2Cl)c(O)c2ccccc21	DT40 TDP1 CPT inconclusive, TDP1 cell noCPT inconclusive
CC(C)c1ccc(OCC(=O)N2CCN(CCc3ccncc3)CC2)cc1	none (no result: HT1080 IDH1KD tx, HT1080-NT tox, IL-1B inflam inh)
COc1ccc(OCC(=O)N2CCCC(N3CCN(c4ccccc4C)CC3)C2)cc1 (centres undefined)	DT40 TDP1 CPT 16.4µM, TDP1 cell noCPT 20.6µM
CC/C(=N\Nc1cccc2ccccc12)c1c(O)[nH]c(=O)[nH]c1=O	DT40 TDP1 CPT 5.17µM, TDP1 cell noCPT 5.8µM
COc1ccc(-c2ccc3c(c2)CN(c2cccc(Cl)c2)Cc2cnnn2-3)cc1	DT40 TDP1 CPT inconclusive, TDP1 cell noCPT inconclusive
O=C(c1ccc2c(c1)N(Cc1ccc(F)cc1)CCS2)N1CCC2(CC1)OCCO2	DT40 TDP1 CPT inconclusive, TDP1 cell noCPT inconclusive, IL-1B inflam inh -65.0
COc1ccc(OC)c(CN2C(=O)c3ccccc3C2c2nnnn2-c2c(C)cccc2C)c1 (centres undefined)	DT40 TDP1 CPT inconclusive, TDP1 cell noCPT inconclusive
NC(=O)Nc1ccc(C(=O)OCC(=O)Nc2ccc(Cl)cc2C(=O)c2ccccc2)cc1	none
O=C(N/N=C/C1C(=O)NC(=S)N(c2ccccc2)C1=O)c1cc(Br)c(O)c(Br)c1 (centres undefined)	DT40 TDP1 CPT 16.4µM, TDP1 cell noCPT inconclusive
CC/C(=N\NC(N)=O)c1c(O)[nH]c(=O)[nH]c1=O	none
CC1=Nc2cc(C(=O)N3CCC4(CC3)OCCO4)ccc2Sc2ccc(Cl)cc21	DT40 TDP1 CPT inconclusive, TDP1 cell noCPT inconclusive
COc1cc(C[C@@H](C)N)c(OC)cc1C	TDP1 cell noCPT inconclusive (no result: HT1080 IDH1KD tx, HT1080-NT tox, IL-1B inflam inh)
COc1ccc(OCC(=O)N2CCN(C3CCC(c4ccccc4)CC3)CC2)cc1 (centres undefined)	DT40 TDP1 CPT inconclusive, TDP1 cell noCPT 18.4µM
O=C(COc1ccccc1)N1CCN(Cc2c[nH]c3ccccc23)CC1	DT40 TDP1 CPT 3.66µM, TDP1 cell noCPT 8.2µM
COc1ccc(-c2cc(=NCC(=O)O)c3ccccc3o2)cc1	DT40 TDP1 CPT inconclusive, TDP1 cell noCPT inconclusive
CC(C)N=C(NC(C)C)N1CC1	none
COC(=O)C1=C(c2ccc(Cl)c(C(F)(F)F)c2)C[C@@H]2CC[C@H]1N2C(=O)NCC1CC1	DT40 TDP1 CPT 14.6µM, TDP1 cell noCPT 18.4µM
Cc1ccc(OCC(=O)N2CCCC(N3CCN(c4ccc(F)cc4)CC3)C2)cc1 (centres undefined)	DT40 TDP1 CPT inconclusive, TDP1 cell noCPT inconclusive
CC(C)OP(=O)(OC(C)C)C(Nc1ccc([N+](=O)[O-])cc1)c1cccc([N+](=O)[O-])c1 (centres undefined)	DT40 TDP1 CPT inconclusive, HT1080 IDH1KD tx inconclusive, TDP1 cell noCPT 18.4µM
COC(=O)C1=C(c2ccc(Cl)c(C(F)(F)F)c2)C[C@@H]2CC[C@H]1N2C(=O)NCc1cc(C)oc1C(F)(F)F	DT40 TDP1 CPT inconclusive, TDP1 cell noCPT 20.6µM
COC(=O)c1c(N)[nH]c(C(=O)c2ccccc2)c1-c1ccc(Cl)cc1	DT40 TDP1 CPT inconclusive, TDP1 cell noCPT inconclusive
